HIV Env fusion – inhibitors of HIV Env-mediated cell fusion; HeLa-JRFL Env/CEM21 cell fusion, luciferase; inhibition, % at 12.3 µM; 360,000 tested, 1.1% active; AID 651610;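 active means mean replicate inhibition score of at least 50 and every replicate individually at or above 50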
CFTR F508del cor – correctors of CFTR F508del function in bronchial epithelial cells | activity (quench increase), % at 7.58 µM | CFBE cells, YFP halide quenching; stimulated with forskolin plus potentiator P3; % fluorescence drop versus neutral controls | AID 720511 | 350,000 tested, 0.36% active;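 active means mean added fluorescence quench of at least 8% versus neutral control, with both replicates also reaching 8%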;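 further: cells transiently co-express mutant CFTR-F508del with the halide-sensitive YFP; corrector assay measuring rescue of mutant channel to the surface after 24 h compound exposure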
MITF act – increases MITF-driven TRPM1 promoter luciferase signal; SK-MEL-5 TRPM1-promoter luciferase, 24 h; % of positive control, neutral wells = 0; activation, % at 12.5 µM; 300,000 tested, 0.75% active;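 active means mean activation of at least 80% with every replicate also reaching 80%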
GSIS activator – GLuc luminescence reporter in INS-1E cells, primary screen for activators of glucose-dependent secretion of insulin. AID 743287. INS-1E GLuc reporter insulin secretion, 2-3 h. activation, % at 16.6 µM. 370,000 tested, 0.61% active;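 active means lowest replicate activation of at least 40%, so every replicate reaches that level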
Wnt bcat act – activates Wnt/beta-catenin signaling in a reporter cell assay; activator, plate reader; activation, % at 9.35 µM; 300,000 tested, 1.2% active; in the data active means activation above about 30%, passing the limit was not always enough
Large screens that a line does not name were inactive; [ ] = dose if it differs, or a comment. A selection: hits, their analogues and other compounds. The true share with any hit is near 2.7%.

CO[C@H]1CN(C)C(=O)c2cc(NS(=O)(=O)c3cccc(F)c3)ccc2OC[C@@H](C)N(Cc2cc(F)ccc2F)C[C@@H]1C	none (no result: HIV Env fusion, MITF act, Wnt bcat act)
O=c1c2ccccc2n(Cc2ccc(Cl)cc2)c(=O)n1Cc1ccco1	none (no result: HIV Env fusion, CFTR F508del cor, GSIS activator, Wnt bcat act)
COc1cccc(N/C=C/c2onc(C)c2[N+](=O)[O-])c1	GSIS activator 52.1 (no result: CFTR F508del cor)
CC(=O)N/C(=C\c1ccccc1)C(=O)OCC(=O)NC(=O)c1ccccc1	none
COc1ccc(Cl)cc1CC1(C)C(=O)Nc2ccc(-c3ccccc3OC)cc21 (stereo unspecified)	HIV Env fusion 92.0 (no result: MITF act)
C[C@H]1CCCCO[C@@H](CN(C)Cc2ccccc2)[C@@H](C)CN([C@@H](C)CO)C(=O)c2cc(NC(=O)Nc3ccccc3)ccc2O1	HIV Env fusion 69[16.7 µM] (no result: MITF act, Wnt bcat act)
CC(C)(C)c1ccc(CCC2OCC(C[N+]3(C)CCOCC3)O2)cc1 (stereo unspecified)	Wnt bcat act 31 (no result: MITF act)
COC(=O)N(C)C[C@@H]1OCc2ccccc2-c2ccccc2C(=O)N([C@@H](C)CO)C[C@H]1C	none (no result: HIV Env fusion, MITF act, Wnt bcat act)
C[C@H](CO)N1C[C@H](C)[C@H](CN(C)Cc2ccc(-c3ccccc3)cc2)Oc2c(NC(=O)C3CCCCC3)cccc2C1=O	none (no result: MITF act, Wnt bcat act)
C[C@H]1CN([C@@H](C)CO)C(=O)CCCn2nncc2CO[C@@H]1CN(C)S(C)(=O)=O	none (no result: HIV Env fusion, MITF act, Wnt bcat act)
COc1ccc(C2=NN(C(C)=O)C(c3cccs3)C2)cc1OC (stereo unspecified)	GSIS activator 76 (no result: MITF act)
CC(C)C(=O)NC(c1cccc([N+](=O)[O-])c1)c1ccc2cccnc2c1O (stereo unspecified)	none (no result: MITF act)
COc1cccc(S(=O)(=O)N[C@@H]2CC[C@@H](CCN)O[C@@H]2CO)c1	none (no result: MITF act, Wnt bcat act)
O=C(CSc1nnc(Cn2c(=O)sc3ccccc32)n1-c1ccccc1)NCc1ccco1	CFTR F508del cor 10
CCCC#Cc1ccc2c(c1)O[C@@H](CN(C)C(=O)c1ccccn1)[C@@H](C)CN([C@H](C)CO)S2(=O)=O	none (no result: MITF act, Wnt bcat act)
Clc1ccc(-c2cc(CSc3cccc(Cl)c3)on2)cc1	none (no result: HIV Env fusion, CFTR F508del cor, GSIS activator)
O=C(COC(=O)c1ccccc1NC(=O)c1ccccc1)c1cccc([N+](=O)[O-])c1	GSIS activator 69.4 (no result: CFTR F508del cor, Wnt bcat act)
Cc1ccc(C2(C)NC(=O)N(CC(=O)Nc3ccc(-c4nc5ccc(C)cc5s4)cc3)C2=O)cc1 (stereo unspecified)	GSIS activator 43.8, Wnt bcat act 37.6
C[C@@H]1CN([C@@H](C)CO)C(=O)c2ccccc2-c2ccccc2CO[C@@H]1CN(C)Cc1cccc(O)c1	none (no result: MITF act, Wnt bcat act)
CN(C)c1ncnc2c1ccn2C1OC(CO)C(O)C1O (stereo unspecified)	HIV Env fusion 76.7
COC(=O)[C@]1(C)N[C@H](CN(C)C(=O)Nc2ccc(C)cc2)[C@@H]2C(=O)N(Cc3ccccc3)C(=O)[C@@H]21	HIV Env fusion 63.7
CCOc1ccc2[nH]c3c(NCCC(C)C)ncnc3c2c1	none
C[C@H](CO)N1C[C@H](C)[C@H](CN(C)C(=O)c2ccc3c(c2)OCO3)Oc2cc(C#Cc3ccccc3F)ccc2S1(=O)=O	CFTR F508del cor 8.8 (no result: MITF act, Wnt bcat act)
CCOc1cccc(C(=O)Nc2ccc3ccccc3c2)c1	Wnt bcat act 35.7 (no result: MITF act)
CCCCNc1c(-c2ccc(SC3CCCCC3)cc2)nc2ccccn12	Wnt bcat act 37
CCOC(=O)c1cnn(-c2ccccc2)c1NC(=O)c1ccccc1C	Wnt bcat act 39 (no result: CFTR F508del cor, GSIS activator)
CCCCn1c(SCC(=O)N2CCCCC2)nc2cc(S(N)(=O)=O)ccc21	none (no result: CFTR F508del cor, Wnt bcat act)
O=C(COC(=O)C12CC3CC(CC(O)(C3)C1)C2)Nc1ccc(Cl)cc1F	MITF act 93.0 (no result: HIV Env fusion)
C[C@H](CO)N1C[C@H](C)[C@@H](CN(C)C(=O)Nc2ccc3c(c2)OCO3)Oc2ccc(NC(=O)Cc3cn(C)c4ccccc34)cc2C1=O	none (no result: HIV Env fusion, MITF act, Wnt bcat act)
CC(CCc1ccco1)NC(=O)CCc1nnc2ccc(NCc3ccccc3Cl)nn12 (stereo unspecified)	HIV Env fusion 77
O=C(Nc1ccc(C(F)(F)F)cc1)N[C@H]1CC[C@@H](CC(=O)N2CCCCC2)O[C@H]1CO	none (no result: MITF act, Wnt bcat act)
Cc1ccc2nc(-c3ccncc3)cc(C(=O)N3CCOCC3)c2c1	none (no result: HIV Env fusion, CFTR F508del cor, GSIS activator, Wnt bcat act)
O=C(NCC1CCCO1)c1cc(-c2ccccc2)on1 (stereo unspecified)	none (no result: HIV Env fusion, CFTR F508del cor, GSIS activator, Wnt bcat act)
COc1ccccc1-c1cc(C(=O)NCCN2CCOCC2)no1	none (no result: CFTR F508del cor)
COc1ccccc1CCn1cnc(-c2ccc(F)cc2F)c1CC(C)C	none (no result: MITF act, GSIS activator)
CCCNC(=O)C[C@H]1CC[C@H]2[C@H](COc3ccc(NC(=O)c4ccccc4)cc3C(=O)N2C)O1	none (no result: MITF act, Wnt bcat act)
O=C(CSc1nnc(COc2ccc(Cl)cc2)o1)N(c1ccccc1)C1CCS(=O)(=O)C1 (stereo unspecified)	HIV Env fusion 65.4 (no result: MITF act)
C[C@H]1CN([C@@H](C)CO)C(=O)Cc2cc(N(C)C)ccc2O[C@H]1CN(C)Cc1ccc(Cl)c(Cl)c1	HIV Env fusion 58[16.7 µM] (no result: MITF act, Wnt bcat act)
CCCNC(=O)N1C[C@H](O)COC[C@@H]2O[C@@H](CC(=O)N3CCOCC3)CC[C@H]21	none (no result: HIV Env fusion, MITF act, Wnt bcat act)
C[C@H]1CN([C@@H](C)CO)C(=O)c2cc(NS(=O)(=O)c3ccccc3)ccc2O[C@@H]1CN(C)S(=O)(=O)c1cccs1	none (no result: MITF act, Wnt bcat act)
CC1(Cc2ccc(Cl)cc2)C(=O)Nc2ccc(-c3cccnc3)cc21 (stereo unspecified)	HIV Env fusion 68.9 (no result: MITF act)
CCC(=O)N(C)C[C@H]1Oc2cc(C#Cc3ccccc3)ccc2S(=O)(=O)N([C@@H](C)CO)C[C@H]1C	none (no result: MITF act, Wnt bcat act)
C[C@@H]1CCCCO[C@@H](CN(C)C(=O)c2ccccc2)[C@@H](C)CN([C@H](C)CO)C(=O)c2cc(NC(=O)CCC(F)(F)F)ccc2O1	none (no result: MITF act, Wnt bcat act)
COc1cccc(S(=O)(=O)N[C@H]2CC[C@@H](CCN)O[C@@H]2CO)c1	HIV Env fusion 68.0[16.7 µM] (no result: MITF act, Wnt bcat act)
CCCCC1(Cc2cccc([N+](=O)[O-])c2)C(=O)N(c2ccccc2)N(c2ccccc2)C1=O	HIV Env fusion 119.8 (no result: CFTR F508del cor, GSIS activator)
COc1ccc(NS(=O)(=O)c2ccc(N/N=C/c3ccc(N4CCOCC4)cc3)c([N+](=O)[O-])c2)cc1	none (no result: GSIS activator)
CCC(=O)N(C)C[C@H]1Oc2cc(/C=C/c3ccccc3)ccc2S(=O)(=O)N([C@@H](C)CO)C[C@H]1C	HIV Env fusion 59[16.7 µM] (no result: MITF act, Wnt bcat act)
COc1ccc(NC(=O)N(C)C[C@H]2OCCCC[C@@H](C)Oc3ccc(N(C)C)cc3C(=O)N([C@@H](C)CO)C[C@H]2C)cc1	none (no result: MITF act, Wnt bcat act)
C[C@H]1CN([C@@H](C)CO)C(=O)c2cc(C3=CCCC3)cnc2O[C@H]1CN(C)C(=O)c1ccccc1	none (no result: MITF act, Wnt bcat act)
